Assay results reported in PubChem BioAssay (NCI).
Compounds without any hit were thinned out: in the full panel of roughly 83,000, 20% have a hit.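 Results are percent growth after 48 hours of single-concentration exposure. 100 means growth as in untreated cells, lower positive values show inhibition; negative values down to -100 show cell death.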 Unmarked numbers belong to inactive results. Active and inactive are the calls of the source. Rule for the calls: active = growth percent below 10; inactive = the rest.

Test system: OVCAR-3 ovarian
Assay: NCI-60 one-dose screen, 48 h (100 = growth as untreated, 0 = no growth, -100 = all killed)
Settings: 10 µM unless noted

SMILES | growth
CC1=NN(c2ccccc2Cl)C(=O)/C1=C\c1cn(S(=O)(=O)c2ccc(C)cc2)c2ccccc12 | 110%
O=c1c(O)cccn1CCCNCCCN(CCCn1cccc(O)c1=O)CCCn1cccc(O)c1=O | 103%
O=C1OCC/C1=C\OCCCO/C=C1\CCOC1=O | 110%
O=C(Nc1cccc2ccccc12)c1cc2c(cc1Br)OCO2 | 104%
c1ccc2c(c1)[nH]c1c2cc[n+]2cc3c(cc12)CCCC3 | 20.9%
CN1CCCC1c1cccnc1 (stereo not given) | 117%
Cn1cc(-c2nc(-c3c[nH]c4ncccc34)cs2)c2cccnc21 | 82.6%
O=C1NC(=O)/C(=C\c2ccccc2)C2=C1CCCC2 | -73.9% (active)
C[C@]12CC[C@@H]3c4ccc(O)c([N+](=O)[O-])c4CC[C@H]3[C@@H]1CC[C@@H]2NS(=O)(=O)c1ccc(C(F)(F)F)cc1 | 23.2%
O=C(Oc1ccc[nH]c1=O)c1cccc(Cl)c1 | 102%
COc1ccc(Cn2cc3c(c2-c2ccccc2)CCc2cncnc2-3)cc1 | 29.6%
Cn1cc(-c2csc(-c3cn(C)c4ncccc34)n2)c2cc(Br)cnc21 | 119%
C[n+]1ccc(Nc2ccc(NC(=O)c3ccc(Nc4cc[n+](C)c5ccc(N)cc45)cc3)cc2)cc1 | 115%
Cc1cc2c(cc1[N+](=O)[O-])NC(CNC(C)C)CC2 (stereo not given) | 96.6%
CC(=O)Oc1c(C)c(OC(C)=O)c2c(c1C(C)=O)OC1CC(=O)C(C(C)=O)=C(O)C21C (stereo not given) | 118%
